# Laboratory results reported in article PMC7862700, “An all-to-all approach to the identification of sequence-specific readers for epigenetic DNA modifications on cytosine”.
# Columns and labels:
# Test in all cases: DAPPL (digital affinity profiling via proximity ligation, sequencing); 10 mM Tris-HCl pH 7.5, 50 mM NaCl, 1 mM DTT, 4% glycerol, room temperature, 30 min; GST-TFs on glutathione beads, 16-mer random dsDNA library, 0.1% formaldehyde crosslink after washing; high values mean tight binding
# Conditions in all cases: protein: recombinant; tags: N-terminal GST; dsDNA, one strand shown
# FLI1 = biological target: T1, FLI1 (Homo sapiens, UniProt Q01543 1-452)
# T1 sequence: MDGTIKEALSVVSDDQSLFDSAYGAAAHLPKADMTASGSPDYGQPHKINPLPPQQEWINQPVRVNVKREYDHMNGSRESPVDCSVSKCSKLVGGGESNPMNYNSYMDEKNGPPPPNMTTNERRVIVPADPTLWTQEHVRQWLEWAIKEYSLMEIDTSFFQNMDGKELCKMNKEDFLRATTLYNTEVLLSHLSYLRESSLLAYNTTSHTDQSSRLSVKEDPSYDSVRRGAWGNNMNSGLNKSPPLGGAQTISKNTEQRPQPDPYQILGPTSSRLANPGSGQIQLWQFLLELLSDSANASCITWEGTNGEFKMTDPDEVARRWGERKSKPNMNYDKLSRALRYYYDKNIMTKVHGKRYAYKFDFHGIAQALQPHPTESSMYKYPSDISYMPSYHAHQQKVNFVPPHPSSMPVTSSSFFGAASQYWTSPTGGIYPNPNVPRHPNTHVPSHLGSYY
# Method in brief: (§1)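 Binding signal is defined as a hexamer's read frequency for one factor over its frequency for the tag-only sample. To obtain reads, GST-fused human transcription factors were expressed in yeast, captured on glutathione beads, barcoded with DNA and pooled with that sample. Pools met 200 nmole of a 16-mer random double-stranded DNA library in Tris/NaCl/DTT/glycerol buffer for 30 min at room temperature before washing, 0.1% formaldehyde crosslinking, proximity ligation (BsaI/T4 ligase, 1 h, 37 °C), PCR and Illumina NextSeq500 sequencing.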
# ERG = biological target: T2, ERG (Homo sapiens, UniProt P11308 1-479)
# T2 sequence: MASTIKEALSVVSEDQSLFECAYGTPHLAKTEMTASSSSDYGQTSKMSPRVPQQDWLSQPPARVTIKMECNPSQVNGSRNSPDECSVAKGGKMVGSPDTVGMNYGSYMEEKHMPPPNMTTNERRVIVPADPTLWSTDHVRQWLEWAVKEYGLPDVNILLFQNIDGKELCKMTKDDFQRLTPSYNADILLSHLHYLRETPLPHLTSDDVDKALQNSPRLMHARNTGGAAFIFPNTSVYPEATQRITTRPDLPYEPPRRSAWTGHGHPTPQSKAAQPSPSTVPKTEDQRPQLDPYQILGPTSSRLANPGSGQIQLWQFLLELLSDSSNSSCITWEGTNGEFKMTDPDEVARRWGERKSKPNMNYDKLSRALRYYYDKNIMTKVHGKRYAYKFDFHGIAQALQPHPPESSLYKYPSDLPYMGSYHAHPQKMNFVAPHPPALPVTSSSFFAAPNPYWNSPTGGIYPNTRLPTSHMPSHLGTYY
# Method in brief: as §1
# SPI1 = SPI1 (Homo sapiens, UniProt P17947 1-270)
# Method in brief: as §1
# ELK3 = biological target: T3, ELK3 (Homo sapiens, UniProt P41970 1-407)
# T3 sequence: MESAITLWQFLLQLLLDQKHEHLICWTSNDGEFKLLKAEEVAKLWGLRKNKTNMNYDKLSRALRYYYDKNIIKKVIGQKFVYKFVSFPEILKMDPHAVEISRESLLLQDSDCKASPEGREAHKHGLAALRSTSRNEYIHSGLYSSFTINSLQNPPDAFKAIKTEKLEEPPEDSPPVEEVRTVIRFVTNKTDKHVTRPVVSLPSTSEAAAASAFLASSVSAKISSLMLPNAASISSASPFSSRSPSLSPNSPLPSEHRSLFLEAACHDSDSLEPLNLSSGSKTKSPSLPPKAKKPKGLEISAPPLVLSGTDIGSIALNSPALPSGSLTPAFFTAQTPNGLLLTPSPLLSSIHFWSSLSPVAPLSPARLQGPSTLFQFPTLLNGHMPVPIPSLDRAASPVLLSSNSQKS
# Method in brief: as §1
# SPIC = biological target: T4, SPIC (Homo sapiens, UniProt Q8N5J4 1-248)
# T4 sequence: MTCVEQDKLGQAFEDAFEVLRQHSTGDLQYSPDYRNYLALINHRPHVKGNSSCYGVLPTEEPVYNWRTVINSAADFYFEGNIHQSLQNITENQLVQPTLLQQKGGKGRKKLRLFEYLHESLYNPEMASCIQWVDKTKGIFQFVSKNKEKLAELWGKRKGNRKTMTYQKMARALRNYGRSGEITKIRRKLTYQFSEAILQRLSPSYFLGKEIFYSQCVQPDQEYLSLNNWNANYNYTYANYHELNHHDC
# Method in brief: as §1
# ELF4 = ELF4 (Homo sapiens, UniProt Q99607 1-663)
# Method in brief: as §1
# ELF3 = biological target: T5, ELF3 (Homo sapiens, UniProt P78545 1-371)
# T5 sequence: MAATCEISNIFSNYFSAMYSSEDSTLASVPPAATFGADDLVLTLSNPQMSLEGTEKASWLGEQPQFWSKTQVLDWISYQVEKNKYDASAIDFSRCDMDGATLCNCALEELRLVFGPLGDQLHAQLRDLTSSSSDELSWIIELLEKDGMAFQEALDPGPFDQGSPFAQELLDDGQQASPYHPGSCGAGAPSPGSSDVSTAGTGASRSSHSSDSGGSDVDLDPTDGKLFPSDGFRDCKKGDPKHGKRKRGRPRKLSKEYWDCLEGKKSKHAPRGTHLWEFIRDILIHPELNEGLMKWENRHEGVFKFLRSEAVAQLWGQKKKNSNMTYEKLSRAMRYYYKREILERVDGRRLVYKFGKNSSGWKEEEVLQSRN
# Method in brief: as §1
# ETV1 = ETV1 (Homo sapiens, UniProt P50549 1-477)
# Method in brief: as §1
# ETV3L = biological target: T6, ETV3L (Homo sapiens, UniProt Q6ZN32 1-361)
# T6 sequence: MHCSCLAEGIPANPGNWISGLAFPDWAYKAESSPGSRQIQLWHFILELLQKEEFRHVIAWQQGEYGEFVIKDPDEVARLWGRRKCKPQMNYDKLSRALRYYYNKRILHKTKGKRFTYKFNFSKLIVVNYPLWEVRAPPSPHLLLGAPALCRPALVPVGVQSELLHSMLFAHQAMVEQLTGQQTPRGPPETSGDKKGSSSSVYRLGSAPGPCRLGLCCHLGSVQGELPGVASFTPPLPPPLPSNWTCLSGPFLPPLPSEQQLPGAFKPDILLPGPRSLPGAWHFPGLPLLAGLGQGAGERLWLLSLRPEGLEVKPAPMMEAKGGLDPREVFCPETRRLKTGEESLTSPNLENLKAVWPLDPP
# Method in brief: as §1
# ETS2 = biological target: T7, ETS2 (Homo sapiens, UniProt P15036 1-469)
# T7 sequence: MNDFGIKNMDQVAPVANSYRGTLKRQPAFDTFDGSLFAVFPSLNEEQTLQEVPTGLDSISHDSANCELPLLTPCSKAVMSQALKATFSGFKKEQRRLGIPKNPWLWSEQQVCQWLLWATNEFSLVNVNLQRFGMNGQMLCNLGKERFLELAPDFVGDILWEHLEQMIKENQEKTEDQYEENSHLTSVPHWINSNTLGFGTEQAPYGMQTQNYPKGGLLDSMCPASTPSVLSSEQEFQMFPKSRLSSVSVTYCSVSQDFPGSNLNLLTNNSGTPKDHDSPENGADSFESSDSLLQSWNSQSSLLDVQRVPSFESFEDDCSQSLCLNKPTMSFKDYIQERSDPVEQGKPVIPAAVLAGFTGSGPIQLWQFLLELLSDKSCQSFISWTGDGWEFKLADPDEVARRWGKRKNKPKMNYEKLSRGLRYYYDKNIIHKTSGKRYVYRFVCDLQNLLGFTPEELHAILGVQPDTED
# Method in brief: as §1
# SPDEF = biological target: T8, SPDEF (Homo sapiens, UniProt O95238 1-335)
# T8 sequence: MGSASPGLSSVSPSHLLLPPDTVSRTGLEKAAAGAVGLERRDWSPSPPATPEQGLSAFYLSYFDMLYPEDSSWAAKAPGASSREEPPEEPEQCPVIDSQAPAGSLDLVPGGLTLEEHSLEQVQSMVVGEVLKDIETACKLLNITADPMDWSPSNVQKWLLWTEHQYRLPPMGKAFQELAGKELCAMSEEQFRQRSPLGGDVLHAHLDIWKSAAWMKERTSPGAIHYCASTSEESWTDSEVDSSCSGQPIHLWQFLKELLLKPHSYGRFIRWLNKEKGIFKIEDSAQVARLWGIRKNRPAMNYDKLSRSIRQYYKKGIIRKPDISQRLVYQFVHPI
# Method in brief: as §1
# ELF5 = biological target: T9, ELF5 (Homo sapiens, UniProt Q9UKW6-2 1-255)
# T9 sequence: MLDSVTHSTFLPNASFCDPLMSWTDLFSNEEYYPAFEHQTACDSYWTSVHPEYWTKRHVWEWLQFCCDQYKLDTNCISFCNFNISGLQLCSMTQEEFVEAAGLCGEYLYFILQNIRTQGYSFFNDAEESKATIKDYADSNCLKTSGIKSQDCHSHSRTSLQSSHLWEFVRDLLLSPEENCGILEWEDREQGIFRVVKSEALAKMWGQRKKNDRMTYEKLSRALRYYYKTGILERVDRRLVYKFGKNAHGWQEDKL
# Method in brief: as §1
# ETV3 = biological target: T10, ETV3 (Homo sapiens, UniProt P41162-2 1-143)
# T10 sequence: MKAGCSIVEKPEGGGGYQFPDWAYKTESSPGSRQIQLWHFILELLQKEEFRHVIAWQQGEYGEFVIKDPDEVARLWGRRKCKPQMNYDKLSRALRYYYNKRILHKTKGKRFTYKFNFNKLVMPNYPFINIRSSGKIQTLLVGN
# Method in brief: as §1
# ELK4 = biological target: T11, ELK4 (Homo sapiens, UniProt P28324-2 1-405)
# T11 sequence: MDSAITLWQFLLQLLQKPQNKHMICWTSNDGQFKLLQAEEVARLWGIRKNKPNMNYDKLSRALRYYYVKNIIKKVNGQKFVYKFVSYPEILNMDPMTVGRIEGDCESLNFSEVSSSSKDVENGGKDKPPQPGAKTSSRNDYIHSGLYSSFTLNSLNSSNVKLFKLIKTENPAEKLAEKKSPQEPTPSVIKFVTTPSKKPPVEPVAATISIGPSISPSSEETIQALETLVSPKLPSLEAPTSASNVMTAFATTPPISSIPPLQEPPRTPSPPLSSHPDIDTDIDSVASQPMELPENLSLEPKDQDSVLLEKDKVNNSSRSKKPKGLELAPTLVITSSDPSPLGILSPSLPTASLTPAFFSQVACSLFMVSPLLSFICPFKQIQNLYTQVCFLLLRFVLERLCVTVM
# Method in brief: as §1
# Chain of ELF4 (Q99607 whole entry): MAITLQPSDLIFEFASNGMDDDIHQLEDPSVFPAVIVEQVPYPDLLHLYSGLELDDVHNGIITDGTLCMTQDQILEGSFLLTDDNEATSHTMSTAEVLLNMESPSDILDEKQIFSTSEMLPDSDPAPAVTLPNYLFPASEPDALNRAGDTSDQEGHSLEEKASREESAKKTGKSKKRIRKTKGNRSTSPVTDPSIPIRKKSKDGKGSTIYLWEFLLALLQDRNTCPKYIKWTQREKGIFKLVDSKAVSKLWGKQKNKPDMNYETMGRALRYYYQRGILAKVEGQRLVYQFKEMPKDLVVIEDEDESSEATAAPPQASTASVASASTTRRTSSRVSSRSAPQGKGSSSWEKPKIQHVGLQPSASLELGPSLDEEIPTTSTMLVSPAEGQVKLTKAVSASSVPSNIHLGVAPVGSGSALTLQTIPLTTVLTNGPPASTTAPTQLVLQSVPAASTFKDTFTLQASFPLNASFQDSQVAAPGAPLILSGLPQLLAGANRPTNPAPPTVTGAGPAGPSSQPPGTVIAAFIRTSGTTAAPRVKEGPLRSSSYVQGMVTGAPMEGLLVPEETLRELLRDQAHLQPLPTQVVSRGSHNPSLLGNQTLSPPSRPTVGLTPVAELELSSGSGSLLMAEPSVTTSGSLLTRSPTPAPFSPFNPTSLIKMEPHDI
# Chain of ETV1 (P50549 whole entry): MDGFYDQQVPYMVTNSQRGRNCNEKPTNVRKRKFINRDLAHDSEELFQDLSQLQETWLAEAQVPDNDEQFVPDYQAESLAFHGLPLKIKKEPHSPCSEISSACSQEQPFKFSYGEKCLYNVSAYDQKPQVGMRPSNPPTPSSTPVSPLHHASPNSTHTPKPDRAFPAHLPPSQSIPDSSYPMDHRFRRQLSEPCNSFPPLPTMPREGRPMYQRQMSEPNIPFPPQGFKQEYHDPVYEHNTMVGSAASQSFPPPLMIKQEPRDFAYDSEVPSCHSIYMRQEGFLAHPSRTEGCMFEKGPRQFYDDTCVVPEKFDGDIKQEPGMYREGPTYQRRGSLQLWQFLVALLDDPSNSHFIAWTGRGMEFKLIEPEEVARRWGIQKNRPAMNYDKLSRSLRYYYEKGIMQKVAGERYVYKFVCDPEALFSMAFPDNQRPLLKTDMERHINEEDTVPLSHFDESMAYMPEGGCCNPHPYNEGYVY
Sequence,binding signal (FLI1),binding signal (ERG),binding signal (SPI1),binding signal (ELK3),binding signal (SPIC),binding signal (ELF4),binding signal (ELF3),binding signal (ETV1),binding signal (ETV3L),binding signal (ETS2),binding signal (SPDEF),binding signal (ELF5),binding signal (ETV3),binding signal (ELK4)
GATACA,"1.03 fold enrichment (6-mer frequency, TF over GST control)","1.03 fold enrichment (6-mer frequency, TF over GST control)","1.01 fold enrichment (6-mer frequency, TF over GST control)","1.03 fold enrichment (6-mer frequency, TF over GST control)","1.07 fold enrichment (6-mer frequency, TF over GST control)","1.08 fold enrichment (6-mer frequency, TF over GST control)","1.08 fold enrichment (6-mer frequency, TF over GST control)","1.06 fold enrichment (6-mer frequency, TF over GST control)","1.05 fold enrichment (6-mer frequency, TF over GST control)","1.05 fold enrichment (6-mer frequency, TF over GST control)","1.24 fold enrichment (6-mer frequency, TF over GST control)","1 fold enrichment (6-mer frequency, TF over GST control)","1.01 fold enrichment (6-mer frequency, TF over GST control)",
CTTGAG,"1.08 fold enrichment (6-mer frequency, TF over GST control)",,,,"1.12 fold enrichment (6-mer frequency, TF over GST control)",,,,,,,,,"1.05 fold enrichment (6-mer frequency, TF over GST control)"
